Records with an inconclusive call do not appear. Calls of active or inactive are those of the source. The calls were made as follows: active = hit-call score of the fitted dose curve at least 0.9, where 1 is the maximum; inconclusive = response in the unintended direction; inactive = score below 0.9.
Each molecule was assayed against Cytochrome P450 2C19 (Homo sapiens) (UniProt P33261) (assay: NVS_ADME_hCYP2C19: NovaScreen (NVS) CYP450-related Enzyme Activity (ADME) Assay for human CYP2C19 (AID 2283113);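 as to AC50: potency for inhibition seen as loss of fluorescent signal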).
Summary of the method: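 Compounds first screened in duplicate at 10 uM, then confirmed in concentration series. Insect-cell-expressed human CYP2C19 turned over a fluorogenic substrate, and fluorescence was read after 1 h. Inhibition taken as signal loss relative to acetonitrile.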

SMILES	AC50	outcome
Nc1ccc([N+](=O)[O-])cc1	6.15 µM (active)	
C[C@]12C=CC3=C4CCC(=O)C=C4CC[C@H]3[C@@H]1CC[C@@H]2O	5.75 µM (active)	
Nc1ccc(Cl)cc1N		inactive

These molecules were tested against human Acetylcholinesterase (AChE), ACHE (gene 43) (UniProt P22303) (assay: NVS_ENZ_hAChE: NovaScreen (NVS) Enzymatic Assay for human Acetylcholinesterase (AChE) (AID 2283129)).
Summary of the method: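 Actives from a duplicate single-point screen (25 uM) were followed up in concentration series. Enzyme activity read by absorbance (colorimetric) 0.33 hour after dosing, cell-free, normalized to DMSO, with loss of signal scored.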

Chain of human Acetylcholinesterase (AChE), ACHE (gene 43) (P22303 whole entry, looked up): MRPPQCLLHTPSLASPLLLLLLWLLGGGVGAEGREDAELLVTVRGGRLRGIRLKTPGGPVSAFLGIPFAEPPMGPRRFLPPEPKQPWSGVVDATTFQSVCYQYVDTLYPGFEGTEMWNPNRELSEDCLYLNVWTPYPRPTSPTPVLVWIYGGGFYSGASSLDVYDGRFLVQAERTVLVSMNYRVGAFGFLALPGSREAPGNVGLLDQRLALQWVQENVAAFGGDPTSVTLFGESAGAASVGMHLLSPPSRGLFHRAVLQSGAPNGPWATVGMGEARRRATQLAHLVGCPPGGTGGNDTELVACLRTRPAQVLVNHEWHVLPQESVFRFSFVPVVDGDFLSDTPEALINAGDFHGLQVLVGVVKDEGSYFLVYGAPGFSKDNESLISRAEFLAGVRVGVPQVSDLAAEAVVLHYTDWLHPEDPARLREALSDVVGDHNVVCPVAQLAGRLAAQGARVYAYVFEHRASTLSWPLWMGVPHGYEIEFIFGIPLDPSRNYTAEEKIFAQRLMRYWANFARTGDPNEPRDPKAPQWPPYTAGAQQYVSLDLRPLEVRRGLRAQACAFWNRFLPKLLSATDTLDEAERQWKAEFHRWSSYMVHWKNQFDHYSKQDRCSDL

SMILES	AC50	outcome
Cc1ccc(N=C=O)cc1N=C=O	8.65 µM (active)	
CCC[CH2][Sn]([Cl])([CH2]CCC)[CH2]CCC		inactive
CCCCCOC(=O)c1ccccc1C(=O)OCCCCC		inactive
CCCCCCCCOC(=O)c1ccc(C(=O)OCCCCCCCC)c(C(=O)OCCCCCCCC)c1		inactive
CCCCC(CC)COC(=O)c1ccc(C(=O)OCC(CC)CCCC)c(C(=O)OCC(CC)CCCC)c1 (stereo unspecified)		inactive
CNC(=O)Oc1cccc2c1OC(C)(C)C2	0.497 µM (active)	

Each molecule was assayed against human AMP-activated Protein Kinase, alpha 1 (AMPKa1), PRKAA1 (gene 5562) (UniProt Q13131) (assay: NVS_ENZ_hAMPKa1: NovaScreen (NVS) Enzymatic Assay for human AMP-activated Protein Kinase, alpha 1 (AMPKa1) (AID 2283130)).
Summary of the method: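 Compounds were screened in duplicate at 25 uM, and those reaching ~30% inhibition were titrated up to 50 uM. The enzyme was recombinant human AMPKα1, and kinase turnover was read by fluorescence/mobility shift 1 h post-dosing as loss of signal versus DMSO.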

Chain of human AMP-activated Protein Kinase, alpha 1 (AMPKa1), PRKAA1 (gene 5562) (Q13131 whole entry, looked up): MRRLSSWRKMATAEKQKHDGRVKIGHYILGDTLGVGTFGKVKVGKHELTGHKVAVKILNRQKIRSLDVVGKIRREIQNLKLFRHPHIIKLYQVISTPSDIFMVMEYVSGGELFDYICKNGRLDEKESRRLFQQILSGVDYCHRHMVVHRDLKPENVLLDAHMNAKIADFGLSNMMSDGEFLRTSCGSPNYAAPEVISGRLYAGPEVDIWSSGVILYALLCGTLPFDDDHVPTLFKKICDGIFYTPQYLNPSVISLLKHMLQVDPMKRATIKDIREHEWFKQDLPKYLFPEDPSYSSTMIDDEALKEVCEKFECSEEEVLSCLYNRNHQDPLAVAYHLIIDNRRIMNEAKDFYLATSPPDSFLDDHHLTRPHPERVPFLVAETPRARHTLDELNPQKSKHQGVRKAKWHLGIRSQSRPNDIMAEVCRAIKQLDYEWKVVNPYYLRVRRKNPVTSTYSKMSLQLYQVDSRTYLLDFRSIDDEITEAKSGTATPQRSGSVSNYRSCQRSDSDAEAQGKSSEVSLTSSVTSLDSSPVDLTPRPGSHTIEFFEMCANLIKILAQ

SMILES	outcome
O=C(Oc1ccc(Br)cc1)N1CCN2CCC1CC2	inactive
CCCCC(CC)COC(=O)c1ccc(C(=O)OCC(CC)CCCC)c(C(=O)OCC(CC)CCCC)c1 (stereo unspecified)	inactive
Oc1ccccc1Cl	inactive

The molecules below were run against human Caspase 5 (CASP5), CASP5 (gene 838) (UniProt P51878) (assay: NVS_ENZ_hCASP5: NovaScreen (NVS) Enzymatic Assay for human Caspase 5 (CASP5) (AID 2283137)).
Summary of the method: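 Loss of fluorescent signal versus DMSO scored for E. coli-derived human CASP5 cleaving a fluorescent substrate, 2 h post-dosing; compounds first tested at 25 uM in duplicate, hits rerun in concentration series with 50 uM top concentration.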

Chain of human Caspase 5 (CASP5), CASP5 (gene 838) (P51878 whole entry, looked up): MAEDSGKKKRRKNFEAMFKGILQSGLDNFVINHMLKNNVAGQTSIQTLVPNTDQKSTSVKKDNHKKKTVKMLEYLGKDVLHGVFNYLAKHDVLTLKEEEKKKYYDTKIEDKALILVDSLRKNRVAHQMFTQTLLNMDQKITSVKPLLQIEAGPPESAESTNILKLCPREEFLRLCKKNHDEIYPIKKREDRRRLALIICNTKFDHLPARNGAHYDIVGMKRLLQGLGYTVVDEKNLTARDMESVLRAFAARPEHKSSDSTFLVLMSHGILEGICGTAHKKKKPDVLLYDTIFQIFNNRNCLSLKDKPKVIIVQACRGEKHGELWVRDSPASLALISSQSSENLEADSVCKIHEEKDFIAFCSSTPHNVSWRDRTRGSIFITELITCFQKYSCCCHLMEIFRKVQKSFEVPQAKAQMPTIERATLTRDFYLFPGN

SMILES	outcome	AC50
Cc1ccc(N=C=O)cc1N=C=O	inactive	
Cc1cccc(N)c1N	inactive	
CN(C)[C@@H]1C(=O)C(C(N)=O)=C(O)[C@@]2(O)C(=O)C3=C(O)c4c(O)cccc4[C@@](C)(O)[C@H]3C[C@@H]12		10.9 µM (active)
c1ccc(C2CO2)cc1 (stereo unspecified)	inactive	
Nc1ccc(Cl)cc1N	inactive	

What follows are molecules tested against human AKT serine/threonine Kinase 1 (AKT1), AKT1 (gene 207) (UniProt P31749) (assay: NVS_ENZ_hAKT1: NovaScreen (NVS) Enzymatic Assay for human AKT serine/threonine Kinase 1 (AKT1) (AID 2283138)).
Summary of the method: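 Screening first at 25 uM (duplicate), with threshold-passing chemicals re-tested in concentration series to a 50 uM maximum. Kinase activity read by fluorescence with mobility-shift separation of substrate and product, 1 h after dosing, DMSO baseline.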

Chain of human AKT serine/threonine Kinase 1 (AKT1), AKT1 (gene 207) (P31749 whole entry, looked up): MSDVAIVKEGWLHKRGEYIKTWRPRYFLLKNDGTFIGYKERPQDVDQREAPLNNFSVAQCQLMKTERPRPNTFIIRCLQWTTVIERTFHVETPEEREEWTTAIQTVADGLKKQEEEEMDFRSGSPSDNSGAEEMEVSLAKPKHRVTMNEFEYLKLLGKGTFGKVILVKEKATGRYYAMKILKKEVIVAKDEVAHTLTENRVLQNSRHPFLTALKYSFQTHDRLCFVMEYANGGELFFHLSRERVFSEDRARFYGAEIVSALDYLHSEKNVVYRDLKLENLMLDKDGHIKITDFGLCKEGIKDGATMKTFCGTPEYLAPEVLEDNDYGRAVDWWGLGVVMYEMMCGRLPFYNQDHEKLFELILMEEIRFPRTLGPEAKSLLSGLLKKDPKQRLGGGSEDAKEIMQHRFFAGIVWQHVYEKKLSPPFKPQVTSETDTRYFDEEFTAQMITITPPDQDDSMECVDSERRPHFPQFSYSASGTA

SMILES	outcome
Clc1ccc(Cl)c(Cl)c1	inactive
O=P(OCCCl)(OCCCl)OCCCl	inactive
CC(C)N(Cc1ccccc1)C(=O)C(C)(C)C	inactive
c1ccc(NNc2ccccc2)cc1	inactive

Each molecule was assayed against Caspase-3 (Homo sapiens) (UniProt P42574) (assay: NVS_ENZ_hCASP3: NovaScreen (NVS) Enzymatic Assay for human Caspase 3 (CASP3) (AID 2283139)).
Summary of the method: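 Single-concentration screening at 25 uM in duplicate, with concentration-response follow-up to a 50 uM maximum for chemicals passing the threshold. Caspase-3 (human, E. coli-expressed) activity was read as substrate fluorescence after 1 h, with loss of signal relative to DMSO.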

Chain of Caspase-3 (Homo sapiens) (P42574 whole entry, looked up): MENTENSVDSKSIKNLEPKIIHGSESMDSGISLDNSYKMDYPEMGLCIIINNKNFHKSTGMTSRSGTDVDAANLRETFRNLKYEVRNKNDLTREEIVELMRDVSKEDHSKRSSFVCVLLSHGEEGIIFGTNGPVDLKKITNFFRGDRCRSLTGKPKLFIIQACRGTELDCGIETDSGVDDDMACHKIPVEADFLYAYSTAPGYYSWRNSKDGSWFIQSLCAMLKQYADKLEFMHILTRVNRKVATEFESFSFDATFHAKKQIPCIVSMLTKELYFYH

SMILES	outcome	AC50
CCCCCCCCOC(=O)c1ccc(C(=O)OCCCCCCCC)c(C(=O)OCCCCCCCC)c1	inactive	
CCCSC(=O)N(CCC)CCC	inactive	
Nc1ccc(Cl)cc1N		4.4 µM (active)

The molecules below were run against human Beta-secretase (BACE), BACE1 (gene 23621) (UniProt P56817) (assay: NVS_ENZ_hBACE: NovaScreen (NVS) Enzymatic Assay for human Beta-secretase (BACE) (AID 2283140);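 also: hits are inhibitors that reduce fluorescent substrate signal versus DMSO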).
Summary of the method: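 Enzyme from SF9 cells was incubated 1 hour with compound and fluorogenic substrate, activity read by fluorescence. Single-concentration duplicates at 25 uM preceded concentration-response follow-up; fitting relative to DMSO baseline.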

Chain of human Beta-secretase (BACE), BACE1 (gene 23621) (P56817 whole entry, looked up): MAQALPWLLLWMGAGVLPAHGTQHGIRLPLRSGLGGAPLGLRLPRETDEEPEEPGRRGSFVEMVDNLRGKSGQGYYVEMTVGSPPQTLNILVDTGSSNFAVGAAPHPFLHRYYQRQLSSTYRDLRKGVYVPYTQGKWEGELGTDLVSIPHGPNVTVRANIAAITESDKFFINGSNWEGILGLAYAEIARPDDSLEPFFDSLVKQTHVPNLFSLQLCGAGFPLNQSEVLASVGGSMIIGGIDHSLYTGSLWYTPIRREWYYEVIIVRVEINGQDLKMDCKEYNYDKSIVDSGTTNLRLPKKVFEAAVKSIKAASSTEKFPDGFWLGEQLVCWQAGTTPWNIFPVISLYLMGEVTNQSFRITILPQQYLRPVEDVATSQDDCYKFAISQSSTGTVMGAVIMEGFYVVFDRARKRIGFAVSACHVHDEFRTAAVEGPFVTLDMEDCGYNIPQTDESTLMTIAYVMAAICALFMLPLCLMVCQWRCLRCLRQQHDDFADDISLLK

SMILES	AC50	outcome
Cc1ccc(N=C=O)cc1N=C=O	8.64 µM (active)	
CCC[CH2][Sn]([Cl])([CH2]CCC)[CH2]CCC	4.02 µM (active)	
CCCCCOC(=O)c1ccccc1C(=O)OCCCCC	11.5 µM (active)	
O=[N+]([O-])c1ccc(Oc2ccc(Cl)cc2Cl)cc1		inactive
CN(C)[C@@H]1C(=O)C(C(N)=O)=C(O)[C@@]2(O)C(=O)C3=C(O)c4c(O)cccc4[C@@](C)(O)[C@H]3C[C@@H]12		inactive
CCCCCCCCOC(=O)c1ccc(C(=O)OCCCCCCCC)c(C(=O)OCCCCCCCC)c1	11.2 µM (active)	
Cc1ccc(N)c(N)c1		inactive
c1ccc2c(c1)-c1cccc3cccc-2c13	1.18 µM (active)	
Nc1ccc(Cl)cc1N	2.52 µM (active)	

These molecules were tested against human AKT serine/threonine Kinase 2 (AKT2), AKT2 (gene 208) (UniProt P31751) (assay: NVS_ENZ_hAKT2: NovaScreen (NVS) Enzymatic Assay for human AKT serine/threonine Kinase 2 (AKT2) (AID 2283141)).
Summary of the method: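 Cell-free fluorescence/electrophoretic mobility shift readout of recombinant human AKT2 activity, 1 h after chemical dosing. Duplicate primary screen at 25 uM, then singleton concentration-response up to 50 uM; loss of signal versus DMSO baseline.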

Chain of human AKT serine/threonine Kinase 2 (AKT2), AKT2 (gene 208) (P31751 whole entry, looked up): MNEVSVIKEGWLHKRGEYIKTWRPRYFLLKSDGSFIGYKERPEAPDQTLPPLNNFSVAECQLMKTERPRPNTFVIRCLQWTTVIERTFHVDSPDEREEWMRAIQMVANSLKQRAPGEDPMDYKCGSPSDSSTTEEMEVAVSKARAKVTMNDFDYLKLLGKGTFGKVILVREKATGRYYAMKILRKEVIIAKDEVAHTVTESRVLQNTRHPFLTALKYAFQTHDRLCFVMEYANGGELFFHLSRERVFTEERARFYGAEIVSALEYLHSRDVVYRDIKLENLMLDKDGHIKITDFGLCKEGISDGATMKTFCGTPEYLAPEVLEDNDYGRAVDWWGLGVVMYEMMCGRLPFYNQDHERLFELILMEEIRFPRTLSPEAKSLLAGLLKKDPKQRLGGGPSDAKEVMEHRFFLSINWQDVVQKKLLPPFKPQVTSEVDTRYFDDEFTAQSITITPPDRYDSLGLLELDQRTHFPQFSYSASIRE

SMILES	outcome
Cc1ccc(N=C=O)cc1N=C=O	inactive
CCC[CH2][Sn]([Cl])([CH2]CCC)[CH2]CCC	inactive
C[N+](C)(C)CC1CO1 (stereo unspecified)	inactive
Cc1ccc(N)c(N)c1	inactive
CN(C)C(=O)Nc1ccc(Cl)cc1	inactive
O=P(OCCCl)(OCCCl)OCCCl	inactive
O=C1CCCO1	inactive
O=C(O)C1C2CCC(O2)C1C(=O)O (stereo unspecified)	inactive
c1ccc(NNc2ccccc2)cc1	inactive

What follows are molecules tested against human Aurora Kinase A - serine/threonine-protein Kinase 6 (AurA), AURKA (gene 6790) (UniProt O14965) (assay: NVS_ENZ_hAurA: NovaScreen (NVS) Enzymatic Assay for human Aurora Kinase A - serine/threonine-protein Kinase 6 (AurA) (AID 2283142)).
Summary of the method: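 Recombinant human AurA activity read by fluorescence after mobility-shift separation of product from substrate; 1 hour incubation. Chemicals first run in duplicate at 25 uM, then concentration series to 50 uM if over threshold; fitted relative to DMSO.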

Chain of human Aurora Kinase A - serine/threonine-protein Kinase 6 (AurA), AURKA (gene 6790) (O14965 whole entry, looked up): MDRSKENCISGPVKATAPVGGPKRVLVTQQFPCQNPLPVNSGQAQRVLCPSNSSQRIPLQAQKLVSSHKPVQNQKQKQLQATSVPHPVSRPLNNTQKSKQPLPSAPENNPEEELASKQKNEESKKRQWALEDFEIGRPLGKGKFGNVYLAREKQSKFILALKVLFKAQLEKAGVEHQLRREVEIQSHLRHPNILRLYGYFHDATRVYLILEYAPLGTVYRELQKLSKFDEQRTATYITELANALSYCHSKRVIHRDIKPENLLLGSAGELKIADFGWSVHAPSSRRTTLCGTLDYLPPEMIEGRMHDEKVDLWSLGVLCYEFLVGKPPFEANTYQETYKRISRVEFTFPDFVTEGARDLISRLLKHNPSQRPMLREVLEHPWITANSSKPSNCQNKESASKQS

SMILES	outcome	AC50
COc1cc(C=O)cc2c1[C@H](COC(N)=O)[C@]1(OC(C)=O)ON2C[C@H]2[C@@H]1N2C(C)=O	inactive	
Nc1ccc([N+](=O)[O-])cc1	inactive	
C[C@]12C=CC3=C4CCC(=O)C=C4CC[C@H]3[C@@H]1CC[C@@H]2O		35.3 µM (active)

Each molecule was assayed against human Caspase 4 (CASP4), CASP4 (gene 837) (UniProt P49662) (assay: NVS_ENZ_hCASP4: NovaScreen (NVS) Enzymatic Assay for human Caspase 4 (CASP4) (AID 2283143)).
Summary of the method: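 Compounds were first tested in duplicate at 25 uM, and hits were titrated singly to a 50 uM maximum. Recombinant protease from E. coli was read by fluorescence 2 h post-dose, and activity loss was fitted against the DMSO baseline.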

Chain of human Caspase 4 (CASP4), CASP4 (gene 837) (P49662 whole entry, looked up): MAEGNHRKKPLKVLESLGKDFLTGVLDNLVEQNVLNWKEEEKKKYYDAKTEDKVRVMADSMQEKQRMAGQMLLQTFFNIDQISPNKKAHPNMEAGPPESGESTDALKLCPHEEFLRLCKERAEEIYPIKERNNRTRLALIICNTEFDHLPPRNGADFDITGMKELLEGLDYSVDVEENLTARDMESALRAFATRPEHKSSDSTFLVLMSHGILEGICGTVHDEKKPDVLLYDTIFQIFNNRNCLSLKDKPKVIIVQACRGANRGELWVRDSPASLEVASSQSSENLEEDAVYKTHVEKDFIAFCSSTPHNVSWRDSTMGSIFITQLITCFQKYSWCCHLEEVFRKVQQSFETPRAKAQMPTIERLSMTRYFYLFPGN

SMILES	AC50	outcome
Cc1ccc(N=C=O)cc1N=C=O	13.7 µM (active)	
Cc1cccc(N)c1N		inactive
c1ccc(NNc2ccccc2)cc1		inactive

These molecules were tested against human Caspase 8 (CASP8), CASP8 (gene 841) (UniProt Q14790) (assay: NVS_ENZ_hCASP8: NovaScreen (NVS) Enzymatic Assay for human Caspase 8 (CASP8) (AID 2283146)).
Summary of the method: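 The primary screen tested compounds in duplicate at a single 25 uM concentration, with actives followed up in concentration series. Activity of recombinant (E. coli) protease was measured by fluorescence 1 h post-dose, as signal loss against DMSO.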

Chain of human Caspase 8 (CASP8), CASP8 (gene 841) (Q14790 whole entry, looked up): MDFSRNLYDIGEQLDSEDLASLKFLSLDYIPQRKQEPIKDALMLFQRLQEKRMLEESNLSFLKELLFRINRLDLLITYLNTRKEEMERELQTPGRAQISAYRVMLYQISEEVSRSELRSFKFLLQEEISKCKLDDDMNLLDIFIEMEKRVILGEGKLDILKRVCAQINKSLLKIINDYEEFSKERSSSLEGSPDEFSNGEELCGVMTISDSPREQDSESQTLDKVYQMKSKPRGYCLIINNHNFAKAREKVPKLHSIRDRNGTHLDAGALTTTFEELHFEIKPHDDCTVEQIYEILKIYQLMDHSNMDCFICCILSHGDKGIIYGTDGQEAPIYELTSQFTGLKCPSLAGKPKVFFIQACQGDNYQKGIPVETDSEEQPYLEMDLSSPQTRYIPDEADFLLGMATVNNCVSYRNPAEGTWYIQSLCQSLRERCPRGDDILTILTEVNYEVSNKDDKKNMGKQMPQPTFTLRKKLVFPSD

SMILES	AC50	outcome
COC(=O)c1ccccc1N	11.1 µM (active)	
Nc1ccc([N+](=O)[O-])cc1		inactive
Clc1ccc(Cl)c(Cl)c1		inactive
